Laboratory results published in publication PMC7862700, “An all-to-all approach to the identification of sequence-specific readers for epigenetic DNA modifications on cytosine”.

Key:
Experiment in all cases: DAPPL (digital affinity profiling via proximity ligation, sequencing); 10 mM Tris-HCl pH 7.5, 50 mM NaCl, 1 mM DTT, 4% glycerol, room temperature, 30 min; GST-TFs on glutathione beads, 16-mer random dsDNA library, 0.1% formaldehyde crosslink after washing; high values mean tight binding
FEV = biological target: T1, FEV (Homo sapiens, UniProt Q99581 1-238); conditions: protein: recombinant; tags: N-terminal GST; dsDNA, one strand shown
T1 sequence: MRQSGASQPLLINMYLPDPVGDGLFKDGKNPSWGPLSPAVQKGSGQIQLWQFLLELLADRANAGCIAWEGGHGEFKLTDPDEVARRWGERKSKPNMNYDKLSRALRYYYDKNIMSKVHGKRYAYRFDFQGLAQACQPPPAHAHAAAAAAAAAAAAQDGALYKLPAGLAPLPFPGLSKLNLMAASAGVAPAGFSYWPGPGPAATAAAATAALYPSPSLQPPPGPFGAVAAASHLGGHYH
Outline: (§1)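 Yeast served to express human transcription factors as GST fusions, which were then captured on glutathione beads and labelled with DNA barcodes. Pooled with a tag-only sample, they were incubated with 200 nmole of a 16-mer random double-stranded DNA library for 30 min at room temperature in Tris/NaCl/DTT/glycerol buffer, washed, crosslinked with 0.1% formaldehyde, ligated by proximity, amplified by PCR and sequenced. Dividing each hexamer's read frequency for a factor by its frequency for the tag-only sample gives the binding signal.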

ETV5 = ETV5 (Homo sapiens, UniProt P41161 1-510); conditions: protein: recombinant; tags: N-terminal GST; dsDNA, one strand shown
Outline: as §1

HSF1 = HSF1 (Homo sapiens, UniProt Q00613 1-529); conditions: protein: recombinant; tags: N-terminal GST; chain copies: 3; dsDNA, one strand shown
Outline: as §1

SPIC = biological target: T2, SPIC (Homo sapiens, UniProt Q8N5J4 1-248); conditions: protein: recombinant; tags: N-terminal GST; dsDNA, one strand shown
T2 sequence: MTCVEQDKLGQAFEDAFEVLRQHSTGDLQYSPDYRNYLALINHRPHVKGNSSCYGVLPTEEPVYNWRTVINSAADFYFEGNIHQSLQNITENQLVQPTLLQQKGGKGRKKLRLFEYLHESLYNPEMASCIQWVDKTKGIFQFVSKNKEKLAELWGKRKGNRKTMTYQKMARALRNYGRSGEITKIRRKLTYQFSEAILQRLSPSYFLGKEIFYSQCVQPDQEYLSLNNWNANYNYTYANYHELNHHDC
Outline: as §1

ELF4 = ELF4 (Homo sapiens, UniProt Q99607 1-663); conditions: protein: recombinant; tags: N-terminal GST; dsDNA, one strand shown
Outline: as §1

ELK4 = biological target: T3, ELK4 (Homo sapiens, UniProt P28324-2 1-405); conditions: protein: recombinant; tags: N-terminal GST; dsDNA, one strand shown
T3 sequence: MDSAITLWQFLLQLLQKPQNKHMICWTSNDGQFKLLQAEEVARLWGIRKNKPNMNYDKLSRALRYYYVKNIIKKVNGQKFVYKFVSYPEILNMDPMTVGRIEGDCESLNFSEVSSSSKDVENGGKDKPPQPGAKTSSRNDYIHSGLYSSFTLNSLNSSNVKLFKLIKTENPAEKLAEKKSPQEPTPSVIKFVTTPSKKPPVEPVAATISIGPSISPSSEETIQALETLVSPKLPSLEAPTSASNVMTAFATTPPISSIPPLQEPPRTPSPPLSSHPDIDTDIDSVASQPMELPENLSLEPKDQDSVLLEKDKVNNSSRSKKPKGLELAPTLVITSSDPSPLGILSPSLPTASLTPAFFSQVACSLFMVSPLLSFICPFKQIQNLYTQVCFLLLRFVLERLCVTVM
Outline: as §1

ETV2 = biological target: T4, ETV2 (Homo sapiens, UniProt O00321 1-342); conditions: protein: recombinant; tags: N-terminal GST; dsDNA, one strand shown
T4 sequence: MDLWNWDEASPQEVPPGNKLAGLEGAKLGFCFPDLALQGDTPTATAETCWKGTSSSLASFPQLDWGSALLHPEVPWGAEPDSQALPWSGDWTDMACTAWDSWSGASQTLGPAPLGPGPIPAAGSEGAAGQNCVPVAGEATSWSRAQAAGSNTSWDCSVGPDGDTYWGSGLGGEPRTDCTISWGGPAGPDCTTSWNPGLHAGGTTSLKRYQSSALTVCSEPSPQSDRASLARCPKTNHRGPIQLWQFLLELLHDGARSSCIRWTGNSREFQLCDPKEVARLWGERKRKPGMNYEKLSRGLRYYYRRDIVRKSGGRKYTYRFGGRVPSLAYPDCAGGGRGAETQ
Outline: as §1

ELF3 = biological target: T5, ELF3 (Homo sapiens, UniProt P78545 1-371); conditions: protein: recombinant; tags: N-terminal GST; dsDNA, one strand shown
T5 sequence: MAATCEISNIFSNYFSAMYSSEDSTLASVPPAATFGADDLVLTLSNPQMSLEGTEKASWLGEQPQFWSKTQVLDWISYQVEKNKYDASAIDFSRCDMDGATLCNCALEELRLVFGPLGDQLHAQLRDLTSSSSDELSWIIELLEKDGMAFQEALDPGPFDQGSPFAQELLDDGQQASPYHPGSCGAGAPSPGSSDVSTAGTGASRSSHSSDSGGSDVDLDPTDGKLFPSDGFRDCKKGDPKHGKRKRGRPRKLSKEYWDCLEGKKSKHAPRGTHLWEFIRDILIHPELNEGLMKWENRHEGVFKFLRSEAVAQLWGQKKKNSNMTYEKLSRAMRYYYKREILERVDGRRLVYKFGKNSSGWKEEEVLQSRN
Outline: as §1

CRX = CRX (Homo sapiens, UniProt O43186 1-299); conditions: protein: recombinant; tags: N-terminal GST; dsDNA, one strand shown
Outline: as §1

ETV1 = ETV1 (Homo sapiens, UniProt P50549 1-477); conditions: protein: recombinant; tags: N-terminal GST; dsDNA, one strand shown
Outline: as §1

ERF = biological target: T6, ERF (Homo sapiens, UniProt P50548 1-548); conditions: protein: recombinant; tags: N-terminal GST; dsDNA, one strand shown
T6 sequence: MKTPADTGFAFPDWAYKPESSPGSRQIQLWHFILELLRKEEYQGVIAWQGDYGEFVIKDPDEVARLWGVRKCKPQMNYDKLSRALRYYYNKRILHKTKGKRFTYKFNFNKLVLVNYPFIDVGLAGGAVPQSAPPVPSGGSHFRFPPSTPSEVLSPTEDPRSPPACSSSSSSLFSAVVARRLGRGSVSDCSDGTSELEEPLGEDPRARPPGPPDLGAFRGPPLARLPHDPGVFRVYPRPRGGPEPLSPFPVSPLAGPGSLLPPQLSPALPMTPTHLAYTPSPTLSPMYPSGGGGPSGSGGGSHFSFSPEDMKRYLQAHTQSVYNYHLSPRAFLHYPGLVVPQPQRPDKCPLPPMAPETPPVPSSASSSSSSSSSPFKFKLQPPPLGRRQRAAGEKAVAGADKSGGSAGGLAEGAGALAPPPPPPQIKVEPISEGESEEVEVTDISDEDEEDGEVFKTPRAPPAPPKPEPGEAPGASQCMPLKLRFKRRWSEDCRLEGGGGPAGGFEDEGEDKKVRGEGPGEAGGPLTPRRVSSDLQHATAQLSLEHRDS
Outline: as §1

ETV3L = biological target: T7, ETV3L (Homo sapiens, UniProt Q6ZN32 1-361); conditions: protein: recombinant; tags: N-terminal GST; dsDNA, one strand shown
T7 sequence: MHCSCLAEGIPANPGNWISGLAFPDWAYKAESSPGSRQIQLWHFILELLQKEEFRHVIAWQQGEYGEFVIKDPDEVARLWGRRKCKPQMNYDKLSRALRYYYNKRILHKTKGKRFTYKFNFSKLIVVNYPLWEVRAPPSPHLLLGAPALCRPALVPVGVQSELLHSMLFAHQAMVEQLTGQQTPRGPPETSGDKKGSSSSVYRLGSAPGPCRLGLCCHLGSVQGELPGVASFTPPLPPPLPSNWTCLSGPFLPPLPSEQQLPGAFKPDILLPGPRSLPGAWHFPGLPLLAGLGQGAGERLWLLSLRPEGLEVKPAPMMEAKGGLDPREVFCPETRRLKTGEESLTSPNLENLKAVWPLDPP
Outline: as §1

ETS2 = biological target: T8, ETS2 (Homo sapiens, UniProt P15036 1-469); conditions: protein: recombinant; tags: N-terminal GST; dsDNA, one strand shown
T8 sequence: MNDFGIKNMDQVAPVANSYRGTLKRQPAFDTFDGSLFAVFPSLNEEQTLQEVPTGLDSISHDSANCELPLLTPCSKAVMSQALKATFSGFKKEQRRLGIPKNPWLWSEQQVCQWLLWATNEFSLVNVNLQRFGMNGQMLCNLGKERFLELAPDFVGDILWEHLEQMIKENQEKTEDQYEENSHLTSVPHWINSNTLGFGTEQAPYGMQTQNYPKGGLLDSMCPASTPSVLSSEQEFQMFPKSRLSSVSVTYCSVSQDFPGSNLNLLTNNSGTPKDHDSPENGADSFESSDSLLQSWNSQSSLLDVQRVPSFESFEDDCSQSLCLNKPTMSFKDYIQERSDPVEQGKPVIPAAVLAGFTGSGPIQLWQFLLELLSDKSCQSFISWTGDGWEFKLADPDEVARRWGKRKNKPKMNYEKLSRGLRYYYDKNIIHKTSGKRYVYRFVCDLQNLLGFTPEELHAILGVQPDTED
Outline: as §1

SPDEF = biological target: T9, SPDEF (Homo sapiens, UniProt O95238 1-335); conditions: protein: recombinant; tags: N-terminal GST; dsDNA, one strand shown
T9 sequence: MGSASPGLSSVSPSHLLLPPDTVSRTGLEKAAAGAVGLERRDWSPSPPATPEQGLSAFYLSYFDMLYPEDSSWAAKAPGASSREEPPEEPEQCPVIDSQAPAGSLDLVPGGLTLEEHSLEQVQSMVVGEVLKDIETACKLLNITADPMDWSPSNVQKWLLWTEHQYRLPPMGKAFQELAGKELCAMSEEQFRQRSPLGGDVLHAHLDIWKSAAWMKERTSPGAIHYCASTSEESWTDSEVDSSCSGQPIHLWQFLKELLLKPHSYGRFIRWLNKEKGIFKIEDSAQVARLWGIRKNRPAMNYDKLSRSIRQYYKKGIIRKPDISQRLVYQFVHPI
Outline: as §1

ETV7 = biological target: T10, ETV7 (Homo sapiens, UniProt Q9Y603 1-341); conditions: protein: recombinant; tags: N-terminal GST; dsDNA, one strand shown
T10 sequence: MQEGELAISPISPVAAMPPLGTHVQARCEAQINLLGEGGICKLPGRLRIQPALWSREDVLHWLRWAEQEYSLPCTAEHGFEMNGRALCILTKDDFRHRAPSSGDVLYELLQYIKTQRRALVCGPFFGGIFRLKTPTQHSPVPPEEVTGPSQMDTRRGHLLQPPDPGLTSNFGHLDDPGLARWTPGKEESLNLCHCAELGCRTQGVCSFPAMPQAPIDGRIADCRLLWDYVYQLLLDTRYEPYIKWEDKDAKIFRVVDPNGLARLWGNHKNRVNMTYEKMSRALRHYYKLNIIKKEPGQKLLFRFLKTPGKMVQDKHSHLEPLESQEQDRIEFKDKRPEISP
Outline: as §1

ELF5 = biological target: T11, ELF5 (Homo sapiens, UniProt Q9UKW6-2 1-255); conditions: protein: recombinant; tags: N-terminal GST; dsDNA, one strand shown
T11 sequence: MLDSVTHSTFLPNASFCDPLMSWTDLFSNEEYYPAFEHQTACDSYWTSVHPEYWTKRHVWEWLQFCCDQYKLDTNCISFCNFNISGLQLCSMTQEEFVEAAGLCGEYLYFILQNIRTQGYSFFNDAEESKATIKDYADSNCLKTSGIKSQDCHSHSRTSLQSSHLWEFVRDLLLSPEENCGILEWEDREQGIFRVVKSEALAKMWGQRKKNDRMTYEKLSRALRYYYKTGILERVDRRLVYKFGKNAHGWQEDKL
Outline: as §1

ETV3 = biological target: T12, ETV3 (Homo sapiens, UniProt P41162-2 1-143); conditions: protein: recombinant; tags: N-terminal GST; dsDNA, one strand shown
T12 sequence: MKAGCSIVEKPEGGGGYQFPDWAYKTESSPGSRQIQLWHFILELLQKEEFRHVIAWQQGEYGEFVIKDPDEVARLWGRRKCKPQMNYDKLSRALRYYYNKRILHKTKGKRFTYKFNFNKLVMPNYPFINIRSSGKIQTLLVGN
Outline: as §1

ETV6 = ETV6 (Homo sapiens, UniProt P41212 1-452); conditions: protein: recombinant; tags: N-terminal GST; dsDNA, one strand shown
Outline: as §1

Chain of ETV5 (P41161 whole entry): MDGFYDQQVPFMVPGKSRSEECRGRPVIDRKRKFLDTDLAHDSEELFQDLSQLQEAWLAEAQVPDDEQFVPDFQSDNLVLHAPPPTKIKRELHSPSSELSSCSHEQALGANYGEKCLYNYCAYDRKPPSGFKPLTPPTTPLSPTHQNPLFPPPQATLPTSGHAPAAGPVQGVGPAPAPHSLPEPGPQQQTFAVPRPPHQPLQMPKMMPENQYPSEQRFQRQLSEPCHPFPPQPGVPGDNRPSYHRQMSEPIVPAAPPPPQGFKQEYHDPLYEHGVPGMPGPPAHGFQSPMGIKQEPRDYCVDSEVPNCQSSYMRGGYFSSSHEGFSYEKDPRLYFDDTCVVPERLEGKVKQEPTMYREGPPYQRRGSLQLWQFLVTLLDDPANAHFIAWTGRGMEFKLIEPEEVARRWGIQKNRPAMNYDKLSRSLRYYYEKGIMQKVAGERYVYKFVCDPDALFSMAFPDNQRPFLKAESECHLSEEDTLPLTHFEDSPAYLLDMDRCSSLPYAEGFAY
Chain of ETV6 (P41212 whole entry): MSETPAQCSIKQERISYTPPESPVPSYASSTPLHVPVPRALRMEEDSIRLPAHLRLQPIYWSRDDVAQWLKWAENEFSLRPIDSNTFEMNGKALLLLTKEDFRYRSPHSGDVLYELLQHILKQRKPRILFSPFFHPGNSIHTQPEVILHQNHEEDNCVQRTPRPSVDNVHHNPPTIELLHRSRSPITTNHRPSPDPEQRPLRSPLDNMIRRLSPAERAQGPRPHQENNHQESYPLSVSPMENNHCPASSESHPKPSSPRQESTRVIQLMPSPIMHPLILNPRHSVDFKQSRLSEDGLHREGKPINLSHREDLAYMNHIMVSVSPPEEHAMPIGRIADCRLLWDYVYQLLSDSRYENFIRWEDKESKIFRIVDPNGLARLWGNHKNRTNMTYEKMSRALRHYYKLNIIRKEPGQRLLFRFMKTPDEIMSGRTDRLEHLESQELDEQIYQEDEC
Chain of CRX (O43186 whole entry): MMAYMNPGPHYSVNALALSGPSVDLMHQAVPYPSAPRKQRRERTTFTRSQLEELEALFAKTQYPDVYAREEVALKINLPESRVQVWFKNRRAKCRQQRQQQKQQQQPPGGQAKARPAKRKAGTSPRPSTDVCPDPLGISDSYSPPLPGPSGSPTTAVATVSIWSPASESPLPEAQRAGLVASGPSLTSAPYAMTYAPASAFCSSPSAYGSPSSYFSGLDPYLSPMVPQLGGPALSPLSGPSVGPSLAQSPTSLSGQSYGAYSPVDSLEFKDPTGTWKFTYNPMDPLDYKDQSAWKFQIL
Chain of HSF1 (Q00613 whole entry): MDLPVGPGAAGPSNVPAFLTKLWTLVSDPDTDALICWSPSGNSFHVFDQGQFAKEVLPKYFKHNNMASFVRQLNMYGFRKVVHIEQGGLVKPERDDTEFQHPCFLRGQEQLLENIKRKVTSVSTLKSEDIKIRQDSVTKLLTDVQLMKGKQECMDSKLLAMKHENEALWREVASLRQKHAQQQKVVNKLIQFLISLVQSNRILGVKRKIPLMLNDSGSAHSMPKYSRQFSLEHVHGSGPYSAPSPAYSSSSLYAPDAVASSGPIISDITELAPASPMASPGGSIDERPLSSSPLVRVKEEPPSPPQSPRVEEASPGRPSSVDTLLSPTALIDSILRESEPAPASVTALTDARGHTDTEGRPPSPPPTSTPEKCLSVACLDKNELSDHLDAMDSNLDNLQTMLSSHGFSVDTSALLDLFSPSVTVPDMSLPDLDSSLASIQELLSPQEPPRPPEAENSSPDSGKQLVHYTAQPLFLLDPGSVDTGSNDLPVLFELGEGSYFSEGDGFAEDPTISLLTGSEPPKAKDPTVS
Chain of ELF4 (Q99607 whole entry): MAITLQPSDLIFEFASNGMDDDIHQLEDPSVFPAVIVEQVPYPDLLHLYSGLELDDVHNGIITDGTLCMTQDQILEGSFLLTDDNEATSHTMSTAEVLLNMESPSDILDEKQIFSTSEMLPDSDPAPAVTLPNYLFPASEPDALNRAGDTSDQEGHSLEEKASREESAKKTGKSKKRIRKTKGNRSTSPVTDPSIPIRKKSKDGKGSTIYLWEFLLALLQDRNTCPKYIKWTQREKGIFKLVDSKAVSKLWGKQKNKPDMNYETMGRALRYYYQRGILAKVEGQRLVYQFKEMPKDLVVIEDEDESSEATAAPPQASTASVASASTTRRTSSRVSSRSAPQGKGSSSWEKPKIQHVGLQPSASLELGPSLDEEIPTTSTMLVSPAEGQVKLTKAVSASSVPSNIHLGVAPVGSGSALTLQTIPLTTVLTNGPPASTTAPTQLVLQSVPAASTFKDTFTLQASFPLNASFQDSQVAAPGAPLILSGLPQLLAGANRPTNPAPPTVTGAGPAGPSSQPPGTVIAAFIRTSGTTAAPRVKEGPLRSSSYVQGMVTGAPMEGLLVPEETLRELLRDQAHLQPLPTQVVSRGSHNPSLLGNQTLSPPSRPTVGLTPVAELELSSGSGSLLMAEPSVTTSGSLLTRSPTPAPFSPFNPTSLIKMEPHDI
Chain of ETV1 (P50549 whole entry): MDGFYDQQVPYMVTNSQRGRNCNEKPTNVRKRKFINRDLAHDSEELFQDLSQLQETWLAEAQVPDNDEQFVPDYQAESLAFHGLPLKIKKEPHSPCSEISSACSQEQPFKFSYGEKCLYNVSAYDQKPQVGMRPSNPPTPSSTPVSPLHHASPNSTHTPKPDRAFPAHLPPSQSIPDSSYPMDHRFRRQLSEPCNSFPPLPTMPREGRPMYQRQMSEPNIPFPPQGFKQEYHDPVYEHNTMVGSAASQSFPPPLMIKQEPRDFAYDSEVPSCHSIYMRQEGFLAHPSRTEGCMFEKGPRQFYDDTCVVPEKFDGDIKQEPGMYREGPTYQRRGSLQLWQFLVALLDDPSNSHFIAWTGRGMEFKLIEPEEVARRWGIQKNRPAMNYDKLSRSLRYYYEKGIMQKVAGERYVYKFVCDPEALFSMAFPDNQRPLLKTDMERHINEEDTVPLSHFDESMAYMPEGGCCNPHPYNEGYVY

ACTTTC
binding signal (FEV): 1.49 fold enrichment (6-mer frequency, TF over GST control)
binding signal (ETV5): 1.65 fold enrichment (6-mer frequency, TF over GST control)
binding signal (HSF1): 2.49 fold enrichment (6-mer frequency, TF over GST control)
binding signal (SPIC): 1.6 fold enrichment (6-mer frequency, TF over GST control)
binding signal (ELF4): 1.53 fold enrichment (6-mer frequency, TF over GST control)
binding signal (ELK4): 1.86 fold enrichment (6-mer frequency, TF over GST control)
binding signal (ETV2): 1.62 fold enrichment (6-mer frequency, TF over GST control)
binding signal (ELF3): 1.6 fold enrichment (6-mer frequency, TF over GST control)
binding signal (CRX): 1.63 fold enrichment (6-mer frequency, TF over GST control)
binding signal (ETV1): 1.7 fold enrichment (6-mer frequency, TF over GST control)
binding signal (ERF): 1.63 fold enrichment (6-mer frequency, TF over GST control)
binding signal (ETV3L): 1.59 fold enrichment (6-mer frequency, TF over GST control)
binding signal (ETS2): 1.6 fold enrichment (6-mer frequency, TF over GST control)
binding signal (SPDEF): 1.51 fold enrichment (6-mer frequency, TF over GST control)
binding signal (ETV7): 1.51 fold enrichment (6-mer frequency, TF over GST control)
binding signal (ELF5): 1.74 fold enrichment (6-mer frequency, TF over GST control)
binding signal (ETV3): 1.63 fold enrichment (6-mer frequency, TF over GST control)
binding signal (ETV6): 1.57 fold enrichment (6-mer frequency, TF over GST control)
